Experimental data published in PubChem BioAssay (Tox21).
Inconclusive results are not listed. Entries that show only a call come without a potency. The source made the active and inactive calls. Unless noted, the call rests on the fitted dose curve; in most records, active means well fitted activation curve with a large enough effect in the repeat runs; inconclusive means weak or mixed curves; inactive means no such curve, though single readings can be large or run the other way.

experiment: qHTS assay for small molecules that induce genotoxicity in human embryonic kidney cells expressing luciferase-tagged ATAD5 (AID 651632); settings: HEK293T ATAD5-luciferase induction, 16 h; series mostly up to 83.3 µM; activation: at the top concentration; further: nearly all actives have a fitted effect of over 15% in size; further: potency means the concentration at half of the fitted maximal effect
Procedure, shortened: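 Luminescence read-out: after 16 hr compound exposure at 37C, ATAD5-luciferase HEK293T cells received Amplite, 30 min RT, then CCD imaging. A rise in signal marks genotoxic stress.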

For Nc1cc(Cl)cc(Cl)c1, which Potency is on record?
Its Potency is “inactive”.

For Clc1cnc(Oc2ccc(Oc3ncc(Cl)cc3Cl)cc2)c(Cl)c1, which Potency is on record?
The Potency was “inactive”.

Which Potency does the source give for O=S(=O)(O)OOS(=O)(=O)O here?
The Potency was “inactive”.

With O=C(O)c1cc(Oc2ccc(C(F)(F)F)cc2Cl)ccc1[N+](=O)[O-] as the compound, how does the Potency read?
The Potency was “inactive”.

With CNC(=O)O/N=C/C(C)(C)S(C)(=O)=O as the compound, how does the Potency read?
Its Potency is “inactive”.

For OCc1ccco1, which Potency is on record?
The Potency was “inactive”.

For CN(C)CCC#N, which Potency is on record?
Its Potency is “inactive”.

For CC12CC1(C)C(=O)N(c1cc(Cl)cc(Cl)c1)C2=O (stereo not given), which Potency is on record?
Its Potency is “inactive”.

With Oc1c(Br)cc(Br)cc1Br as the compound, how does the Potency read?
The Potency was “inactive”.

For CN1C(=O)CCS(=O)(=O)C1c1ccc(Cl)cc1 (stereo not given), which Potency is on record?
Its Potency is “inactive”.

For CC[N+](=O)[O-], which Potency is on record?
The Potency was “inactive”.

Which Potency does the source give for COP(=S)(OC)SCN1C(=O)c2ccccc2C1=O here?
The Potency was “inactive”.

For COc1cc(-c2ccc(N)c(OC)c2)ccc1N, which “activation” value is on record?
Its value is -8.6% (inactive).

With Sc1ccccc1 as the compound, how does the Potency read?
Its Potency is “inactive”.

Which Potency does the source give for NNc1ccccc1 here?
Its Potency is “inactive”.

With ClCCOCCCl as the compound, how does the Potency read?
The Potency was “inactive”.

For C[C@]12CC[C@H](O)CC1=CC[C@@H]1[C@@H]2CC[C@]2(C)C(=O)CC[C@@H]12, which Potency is on record?
The Potency was “inactive”.

For CNC(=O)O/N=C/C(C)(C)SC, which Potency is on record?
The Potency was “inactive”.

Which Potency does the source give for [N-]=[N+]=CC(=O)OC[C@H](N)C(=O)O here?
The Potency was “inactive”.

With Nc1ccc(N)cc1 as the compound, how does the Potency read?
Its Potency is 29.8 µM (active).

With C=CC(=O)OCCCCCC(C)C as the compound, how does the Potency read?
Its Potency is “inactive”.

With C[C@H]1C(=O)O[C@@H]2CCN3CC=C(COC(=O)[C@](C)(O)[C@]1(C)O)[C@H]23 as the compound, how does the Potency read?
The Potency was “inactive”.

With OC[C@@H](O)[C@H]1O[C@@H]2O[C@H](C(Cl)(Cl)Cl)O[C@@H]2[C@H]1O as the compound, how does the Potency read?
The Potency was “inactive”.

For O=P1(NCCCl)OCCCN1CCCl (stereo not given), which Potency is on record?
Its Potency is “inactive”.

For Cc1ccccc1N, which Potency is on record?
The Potency was “inactive”.

With Cc1ccc(N=C=O)cc1N=C=O as the compound, how does the Potency read?
The Potency was “inactive”.

For Cc1cccc(N)c1, which Potency is on record?
The Potency was “inactive”.

For C=C(C)C(=O)OCC(CC)CCCC (stereo not given), which Potency is on record?
Its Potency is “inactive”.

experiment: qHTS assay for small molecule agonists of the p53 signaling pathway - cell viability (AID 651633; calls by dose curve;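 further: p53RE-bla HCT reporter cells with a stable beta-lactamase p53 reporter; nearly all actives have a fitted effect of over 30% in size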); settings: p53RE-bla HCT-116 viability, ATP luminescence, 16 h; series mostly up to 83.3 µM; activity change, negative = cytotoxicity: at the top concentration
Procedure, shortened: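 Viability counter-read: CellTiter-Glo luminescence (30 min, room temperature) in the same p53RE-bla plates. These plates had been exposed to compounds for 16 h at 37 C.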

For Nc1cc(Cl)cc(Cl)c1, which Potency is on record?
Its Potency is “inactive”.

Which Potency does the source give for Clc1cnc(Oc2ccc(Oc3ncc(Cl)cc3Cl)cc2)c(Cl)c1 here?
Its Potency is “inactive”.

Which Potency does the source give for O=S(=O)(O)OOS(=O)(=O)O here?
Its Potency is “inactive”.

Which Potency does the source give for O=C(O)c1cc(Oc2ccc(C(F)(F)F)cc2Cl)ccc1[N+](=O)[O-] here?
Its Potency is “inactive”.

With CNC(=O)O/N=C/C(C)(C)S(C)(=O)=O as the compound, how does the Potency read?
The Potency was “inactive”.

Which Potency does the source give for OCc1ccco1 here?
Its Potency is “inactive”.

With CN(C)CCC#N as the compound, how does the Potency read?
Its Potency is “inactive”.

For OCCCCO, which Potency is on record?
Its Potency is “inactive”.

With CC12CC1(C)C(=O)N(c1cc(Cl)cc(Cl)c1)C2=O (stereo not given) as the compound, how does the Potency read?
Its Potency is “inactive”.

Which Potency does the source give for Oc1c(Br)cc(Br)cc1Br here?
The Potency was “inactive”.

Which Potency does the source give for CC[N+](=O)[O-] here?
The Potency was “inactive”.

With COP(=S)(OC)SCN1C(=O)c2ccccc2C1=O as the compound, how does the Potency read?
The Potency was “inactive”.

Which Potency does the source give for COc1cc(-c2ccc(N)c(OC)c2)ccc1N here?
The Potency was “inactive”.

Which Potency does the source give for Sc1ccccc1 here?
Its Potency is “inactive”.

With NNc1ccccc1 as the compound, how does the Potency read?
Its Potency is “inactive”.

Which Potency does the source give for ClCCOCCCl here?
Its Potency is “inactive”.

Which Potency does the source give for C[C@]12CC[C@H](O)CC1=CC[C@@H]1[C@@H]2CC[C@]2(C)C(=O)CC[C@@H]12 here?
Its Potency is “inactive”.

For CNC(=O)O/N=C/C(C)(C)SC, which Potency is on record?
Its Potency is “inactive”.

With C=CC(=O)OCC(CC)CCCC (stereo not given) as the compound, how does the Potency read?
Its Potency is “inactive”.

Which Potency does the source give for [N-]=[N+]=CC(=O)OC[C@H](N)C(=O)O here?
The Potency was “inactive”.

Which Potency does the source give for Nc1ccc(N)cc1 here?
Its Potency is “inactive”.

With C=CC(=O)OCCCCCC(C)C as the compound, how does the Potency read?
Its Potency is “inactive”.

Which Potency does the source give for C[C@H]1C(=O)O[C@@H]2CCN3CC=C(COC(=O)[C@](C)(O)[C@]1(C)O)[C@H]23 here?
Its Potency is “inactive”.

Which Potency does the source give for Cc1ccccc1N here?
Its Potency is “inactive”.

With Cc1ccc(N=C=O)cc1N=C=O as the compound, how does the Potency read?
The Potency was “inactive”.

For Cc1cccc(N)c1, which Potency is on record?
The Potency was “inactive”.

For C=C(C)C(=O)OCC(CC)CCCC (stereo not given), which Potency is on record?
Its Potency is “inactive”.
